Assay results published in PubChem BioAssay (NCATS).
Results filed as inconclusive are left out. The source made the active and inactive calls. Calls come from the whole dose curve; as a rule, active = well fitted curve in the direction sought with a large enough effect; inconclusive = small, poorly fitted or top-dose-only effect, or another doubt; inactive = no such curve, though single readings can be large; an effect the other way counts as inactive or inconclusive.

How the values were obtained:
[1] = HPAF-II Cancer Cell Toxicity qHTS against the NCATS CANVASS Library (AID 1347346); note: nearly all actives have a fitted effect of over 55% in size; note: potency is the fitted concentration of half-maximal effect
Summary of the method: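 Using 1000 HPAF-II cells per well, we titrated compounds over 11 concentrations for 72 h at 37 degrees C/5% CO2, with bortezomib as control. Cell survival was quantified by CellTiter-Glo luminescence.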

[2] = OV-SAHO Cancer Cell Toxicity qHTS against the NCATS CANVASS Library (AID 1347348); note: nearly all actives have a fitted effect of over 55% in size; note: potency is the fitted concentration of half-maximal effect
Summary of the method: (§1)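 Bortezomib titration and single-dose wells served as plate controls. Test compounds, 11 points, acted on 1000 cells/well for 72 h at 37 degrees C; CellTiter-Glo luminescence quantified remaining viable cells.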

[3] = SW1088 Cancer Cell Toxicity qHTS against the NCATS CANVASS Library (AID 1347350); note: nearly all actives have a fitted effect of over 75% in size; note: potency is the fitted concentration of half-maximal effect
Summary of the method: as §1

[4] = U-118MG Cancer Cell Toxicity qHTS against the NCATS CANVASS Library (AID 1347351); note: potency is the fitted concentration of half-maximal effect
Summary of the method: as §1

[5] = COV-362 Cancer Cell Toxicity qHTS against the NCATS CANVASS Library (AID 1347352); note: potency is the fitted concentration of half-maximal effect
Summary of the method: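 Using an ATP-based luminescent reagent after three days of treatment, toxicity is scored across an eleven-concentration range in wells holding 1000 cells each.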

[6] = SDT Cancer Cell Toxicity qHTS against the NCATS CANVASS Library (AID 1347365); note: nearly all actives have a fitted effect of over 60% in size; note: potency is the fitted concentration of half-maximal effect
Summary of the method: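 Canine SDT glioma cell toxicity was scored by ATP-dependent luminescence after a 72 hr incubation with an 11-point compound series.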

[7] = G06 Cancer Cell Toxicity qHTS against the NCATS CANVASS Library (AID 1347368); note: nearly all actives have a fitted effect of over 60% in size; note: potency is the fitted concentration of half-maximal effect
Summary of the method: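 Quantitative HTS in G06 cells (dog glioma): 72 hr treatment, 11 concentrations, then ATP-based luminescent viability readout; bortezomib 0.1 nM–4.6 uM final as reference.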

[8] = MCF7 Cancer Cell Toxicity qHTS against the NCATS CANVASS Library (AID 1347369); note: potency is the fitted concentration of half-maximal effect
Summary of the method: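 Cytotoxicity is measured by ATP content: MCF7 cells at 500 per well receive an 11-point compound series and, after 72 hr at 37C, are lysed with CellTiterGlo for luminescence.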

[9] = qHTS for ATAD5 Antagonist screened against the NCATS CANVASS Library (AID 1347370); note: nearly all actives have a fitted effect of over 65% in size; note: potency is the fitted concentration of half-maximal effect
Summary of the method: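 HEK293T-ATAD5 luc reporter, 2000 cells/well; 5hr attach; cpd + 10 uM 5-FUrd; 16hr 37C, 5% CO2. Readouts: CellTiter-Fluor fluorescence (1hr), then Amplite luciferase luminescence (30min RT).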

[10] = biological target: Nuclear receptor subfamily 1 group I member 3 (Homo sapiens) (UniProt Q14994); experiment: qHTS for Constitutive Androstane Receptor (CAR) Antagonist screened against the NCATS CANVASS Library (AID 1347372); note: potency is the fitted concentration of half-maximal effect
Chain of Nuclear receptor subfamily 1 group I member 3 (Homo sapiens) (Q14994 whole entry, looked up): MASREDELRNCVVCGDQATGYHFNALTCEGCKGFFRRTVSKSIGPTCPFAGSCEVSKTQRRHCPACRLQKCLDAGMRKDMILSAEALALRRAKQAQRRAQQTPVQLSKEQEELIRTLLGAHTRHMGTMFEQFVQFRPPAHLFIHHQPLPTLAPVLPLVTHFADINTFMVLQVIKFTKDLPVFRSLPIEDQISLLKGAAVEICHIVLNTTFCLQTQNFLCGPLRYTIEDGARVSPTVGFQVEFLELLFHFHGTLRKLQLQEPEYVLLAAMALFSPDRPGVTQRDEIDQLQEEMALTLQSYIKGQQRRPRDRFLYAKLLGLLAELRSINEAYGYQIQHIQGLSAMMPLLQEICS
Summary of the method: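 Cells were seeded and left 4hr to attach, then received compound at 11 concentrations and 50 nM CITCO. Following 24hr incubation, fluorescence viability and luciferase luminescence were read sequentially.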

[11] = qHTS for Inflammasome Signaling Inhibitors: IL-1-beta AlphaLISA screen against the NCATS CANVASS Library (AID 1347379);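 note: human THP-1 cells primed with LPS then triggered with ATP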;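 for Potency: secreted IL-1B measured as AlphaLISA emission at 615 nm; potency is the fitted concentration of half-maximal effect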
Summary of the method: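 THP-1, 1 hr compound pre-incubation, then LPS 250 ng/mL + ATP 1.25 mM (final); 16 hr total with compound; IL-1B AlphaLISA, ex 680/em 615 nm; 11-point qHTS, up to 57.5 uM final.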

[12] = qHTS for Activators of p53 Stress Response Pathway screened against the NCATS CANVASS Library (AID 1347388)
Summary of the method: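 p53RE-bla HCT-116 cells (4000/well) were plated 5 h at 37C, exposed to compounds for 16 h at 37C over an 11-point concentration series, then loaded with CCF4 for 2 h at room temperature; 460/530 nm emission ratio read.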

[13] = Secretion counterscreen for inhibitors of the SERCaMP assay screened against the NCATS CANVASS Library (AID 1347390);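 note: light from luciferase secreted into medium read as a measure of general secretion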; note: potency is the fitted concentration of half-maximal effect
Summary of the method: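 Counterscreen identifying compounds that disrupt secretion, using SH-SY5Y cells with a constitutively secreted Gaussia luciferase reporter. A 20 h compound exposure (top 77 uM) precedes luminescent detection with coelenterazine.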

[14] = qHTS for activators of Nrf2/ARE signaling pathway screened against the NCATS CANVASS Library (AID 1347391); note: nearly all actives have a fitted effect of over 60% in size
Summary of the method: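 Activation of Nrf2/ARE was scored in ARE-bla HepG2 cells after 16 h compound exposure using CCF4 beta-lactamase fluorescence ratio readings.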

[15] = qHTS for inhibitors of ER calcium dysfunction: SERCaMP assay screened against the NCATS CANVASS Library (AID 1347393); note: nearly all actives have a fitted effect of over 40% in size; note: potency is the fitted concentration of half-maximal effect
Summary of the method: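 qHTS in SH-SY5Y reporter cells: 16 h compound pretreatment, 4 h thapsigargin, then secreted Gaussia luciferase measured by luminescence.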

[16] = Vero-766 cells viability qHTS against the NCATS CANVASS Library: Counterscreen for Zika virus inhibition assay (AID 1347394); note: nearly all actives have a fitted effect of over 60% in size; note: potency is the fitted concentration of half-maximal effect
Summary of the method: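 This cytotoxicity counterscreen uses African green monkey Vero 766 cells in the absence of Zika virus. Compounds are incubated with cells for 72 h, and ATP-based luminescence reports viability.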

[17] = Viability qHTS for inhibitors of the SERCaMP assay screened against the NCATS CANVASS Library (AID 1347400); note: nearly all actives have a fitted effect of over 70% in size; note: potency is the fitted concentration of half-maximal effect
Summary of the method: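 Measures loss of viability in SERCaMP reporter SH-SY5Y cells treated for 48 h with compounds; luminescent ATP detection by CellTiter-Glo.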

Measured: Potency

C[N+](C)(C)CCc1c[nH]c2ccccc12
inactive: all assays above

CC[C@H]1CN2CCc3c([nH]c4cccc(OC)c34)[C@@H]2C[C@@H]1/C(=C\OC)C(=O)OC
active: [4] 18.8 µM | [15] 13.6 µM
not listed: [2] | [3] | [6] | [7] | [13] | [14]
inactive: all other assays above

CCCC[C@@H]1CC[C@H]2CCCC(CCCO)N12 (some centres not stated)
not listed: [15]
inactive: all other assays above

CCCC[C@@H](C)/C=C1/CN2CCC[C@H]2[C@@](C)(O)[C@@H]1O
not listed: [1] | [14] | [15]
inactive: all other assays above

C/C=C(\C)C(=O)O[C@@H]1[C@@H](O)[C@@H]2O[C@H]3[C@H](O[C@@H](CCCCC)CCCCCCC(=O)CCC(=O)OC[C@@H](O2)[C@H]1OC(=O)/C=C/c1ccccc1)O[C@H](C)[C@H](OC(C)=O)[C@@H]3O
inactive: [9] | [12] | [16]
active: [1] 0.133 µM | [2] 0.0747 µM | [3] 14.9 µM | [6] 0.0526 µM | [7] 0.0047 µM | [10] 0.0524 µM | [13] 0.0767 µM | [15] 0.086 µM

C/C=C1/CN2CC[C@@]34c5ccccc5N(C)[C@@H]3[C@@H]2C[C@@H]1[C@H]4C(=O)OC
active: [15] 0.86 µM
not listed: [3] | [6] | [8] | [9]
inactive: all other assays above

C=C(C)[C@H]1C(=O)c2c3c(cc4c5c(n1c24)[C@@]1(C)[C@@H](CC[C@H]2[C@](C)(/C=C/C=C(\C)C(=O)O)[C@@H](O)CC[C@@]21C)C5)C1=CC(C)(C)OC(C)(C)[C@H]1[C@@H]3O
inactive: [11] | [14] | [15]
active: [1] 5.95 µM | [2] 11.8 µM | [3] 5.95 µM | [4] 18.8 µM | [5] 21.1 µM | [9] 16.6 µM | [16] 7.41 µM

C[C@]12CC(O)C3[C@@H](CC[C@@H]4C[C@@H](O)CC[C@]34CO)[C@@]1(O)CC[C@@H]2C1=CC(=O)OC1 (some centres not stated)
inactive: [12] | [14]
active: [1] 10.6 µM | [4] 2.66 µM | [5] 7.47 µM | [6] 2.64 µM | [7] 4.18 µM | [8] 5.23 µM | [9] 13.2 µM | [10] 4.17 µM | [11] 12.2 µM | [17] 7.6 µM

C[C@]12CC(O)C3[C@@H](CCC4C[C@@H](O)CC[C@@]43CO)[C@@]1(O)CC[C@@H]2C1=CC(=O)OC1 (some centres not stated)
inactive: [3] | [9] | [14] | [15]
active: [6] 10.5 µM | [7] 13.2 µM | [10] 10.5 µM | [17] 13.5 µM

CO[C@@H](/C=C/CC/C=C/C(=O)O)[C@@H](O)[C@H](C)/C=C(\C)[C@H](O)[C@H](C)C(=O)CCCC1CC(=O)NC(=O)C1
inactive: all assays above

CCCCC1CC[C@H]2CCCC(CCC)N12 (some centres not stated)
inactive: all assays above

CC(C)CC1C(=O)O[C@H](C(C)C)C(=O)N(C)C(CC(C)C)C(=O)O[C@@H](C(C)C)C(=O)N(C)C(CC(C)C)C(=O)O[C@H](C(C)C)C(=O)N(C)C(CC(C)C)C(=O)O[C@@H](C(C)C)C(=O)N1C (some centres not stated)
active: [1] 5.95 µM | [2] 5.94 µM | [3] 5.95 µM | [10] 20.9 µM | [16] 11.7 µM | [17] 42.8 µM
inactive: [4] | [8] | [11] | [12] | [14]
